Screens (PubChem)
ELG1 DNA repair: inhibitors of ELG1-dependent DNA repair in HEK293T cells; HEK293T ELG1-luciferase reporter, luminescence, 16 h; DNA damage induced by 5-fluorouridine; Potency, µM (highest dose often 46.1 µM), inactives show at the top dose activity change, negative = inhibition, actives largely listed as inhibitors; hit rate 2.3% among 330,000; AID 504467; also: % is scaled to controls: 0 for no effect and ±100 for the full control effect; nearly all actives have a fitted effect of over 55% in size
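DMSO vehicle served as the neutral condition. Each well held 2,000 cells given 5-fluorouridine plus compound; after 16 hr at 37 °C/5% CO2, ONE-Glo was added and luciferase measured 30 min later.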
SW480 rerep: DNA re-replication induction in SW480 cells; SW480 DNA re-replication, Hoechst DNA content imaging, 48 h; Potency, µM (top dose mostly 46.1 µM), inactives show at the highest dose re-replication activation, usual class: activators; hit rate 1.8% among 340,000; AID 624297; also: % of control where 0% means no effect; nearly all actives have a fitted effect of over 55% in size
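Compounds, transferred as 23 nL by pin tool, were incubated with cells for 48 hr; DNA content per nucleus was then quantified by Hoechst staining and fluorescence plate imaging.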
MCF10A rerep: induces DNA re-replication in MCF 10a normal breast cells | MCF 10A DNA re-replication, Hoechst nuclear intensity, 48 h | Potency, µM (top dose mostly 46.1 µM), for the others: at the highest dose activity, positive = re-replication, actives largely listed as activators | hit rate 2.9% among 350,000 | AID 624296; also: % of control where 0% means no effect; nearly all actives have a fitted effect of over 50% in size
KB-V1 cytotox: KB-V1 MDR subline cytotoxicity. KB-V1 MDR cells viability, CellTiter-Glo, 72 h. Potency, µM (doses to about 46.1 µM), hits mostly cytotoxic. hit rate 3.4% among 400,000; also: % is scaled to controls: 0 for no effect and ±100 for the full control effect; nearly all actives have a fitted effect of over 60% in size
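Drug-selected KB-V1 cells, grown in DMEM lacking phenol red with 10% FBS, receive compound titrations; after three days at 37 degrees C, surviving cell ATP is quantified by CellTiter-Glo luminescence and responses normalized and curve-fitted.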
KB-3-1 tox: kills parental KB-3-1 adenocarcinoma cells; Potency, µM (titrated, usually from 46.1 µM), actives largely listed as cytotoxic; KB-3-1 viability, CellTiter-Glo ATP luminescence, 72 h; AID 1347075; hit rate 1.4% among 400,000; also: % is scaled to controls: 0 for no effect and ±100 for the full control effect; nearly all actives have a fitted effect of over 60% in size
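Viability of parental KB-3-1 cells, measured by CellTiter-Glo luminescence, followed a 72 h incubation at 37 °C with pinned compounds in phenol-red-free DMEM containing 10% FBS.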
Numbers without * were called inactive; i = inactive; ? = inconclusive; . = no result given; ! = not confirmed by another sample. The list is not random: actives were taken first. Their share in the collection is about 8.2%. Calls follow the shape of the dose curve; as a rule, active = well fitted curve in the direction sought with a large enough effect; inconclusive = small, poorly fitted or top-dose-only effect, or another doubt; inactive = no such curve, though single readings can be large; an effect the other way counts as inactive or inconclusive. Potency is read from the fitted curve at half-maximal effect.

SMILES	ELG1 DNA repair	SW480 rerep	MCF10A rerep	KB-V1 cytotox	KB-3-1 tox
Cc1cc2cc(CN(Cc3cccs3)C(c3nnnn3C(C)(C)C)C(C)C)c3nnnn3c2cc1C (centres undefined)	9.0%	-2.6%	1.5%	1.84µM*	i
Cc1ccccc1NC(=O)c1ccc([N+](=O)[O-])o1	?	?	14.6µM*	i	i
COC(=O)C1=C(C)N(C)C(=O)/C1=C\c1ccco1	-2.8%	-3.3%	3.4%	i	i
COc1cccc(NC(=O)N(Cc2cn(C)c3ccccc23)C2CCCCC2)c1	.	.	.	i	i
O=C(NCCCc1ccccc1)C1CC(=O)N(c2ccc3c(c2)OCCO3)C1 (centres undefined)	2.9%	0.2%	3.5%	23.1µM*	i
Cc1ccc(-c2oc3ccccc3c(=O)c2O)cc1	?	8.3%	25.9µM*	?	20.6µM*
O=C1C2C3C=CC(C4CC34)C2C(=O)N1CCCCN1CCN(c2ccc(F)cc2)CC1 (centres undefined)	.	-7.1%	?	i	i
Cc1ccc(-c2cc3nc(-c4ccccc4)cc(C(F)(F)F)n3n2)cc1	.	.	.	i	i
O=C(Nc1c(Cl)cc([N+](=O)[O-])cc1Cl)c1cc(Cl)ccc1O	.	.	.	?	0.731µM*
COc1ccc(NC(=O)COC(=O)c2ccccc2SCC(=O)N2CCCC2)cc1	?	-42.6%	-0.7%	i	i
O=C(Nc1ccccc1Cc1ccccc1)c1ccccc1NS(=O)(=O)c1ccc(Cl)s1	?	?	9.2µM*	2.59µM*	?
C/C(=N\Nc1ccc([N+](=O)[O-])cc1[N+](=O)[O-])c1ccc(-n2nncc2C(C)(C)C)cc1	10.3µM*	-10.0%	-10.6%	?	i
Cc1nn(-c2ccc(N3CCCCC3)nn2)c(C)c1CCC(=O)Nc1ccc(F)c(F)c1	?	?	?	?	i
CCc1ccc(CNC(=O)CCS(=O)(=O)Cc2ccc(C)cc2)cc1	1.6%	-22.3%	-2.2%	i	i
COc1ccc(N2CCN(C(=O)CN3C(=O)NC(C)(c4ccc5ccccc5c4)C3=O)CC2)cc1 (centres undefined)	?	13.9%	3.4%	2.31µM*	23.1µM*
CCOc1ccc2nc(NCCNC(=O)Nc3cccc(C)c3)c(C#N)cc2c1	-7.5%	9.2µM*	?	?	?
Cc1ccc(Cl)c(Nc2ccccc2C(=O)O)c1Cl	-7.5%	-8.7%	26.6µM*!	i	i
Cc1cccc(NC(=O)c2nc[nH]c2C(=O)N[C@@H](Cc2ccccc2)C(=O)OC(C)(C)C)c1	?	-8.4%	3.66µM*	?	?
COc1ccc(-c2nc(-c3ccccc3)c(-c3ccccc3)[nH]2)cc1Br	.	.	.	i	i
CCN1CCN(c2ncnc3c2cnn3-c2ccc(F)cc2)CC1	.	.	.	i	i
COc1ccc(C(=O)COC(=O)Cn2cnc3ccccc3c2=O)c(OC)c1	5.2%	0.1%	7.4%	i	i
NC(=S)N=Nc1ccc(O)cc1	.	1.6%	3.0%	i	i
O=C(c1ccc(Cl)cc1)N1CCN(CCOc2ccccc2)CC1	-22.2%	-7.3%	11.9%	i	i
Cn1c(=O)n(Cc2ccccc2)c(=O)c2c1nc(NCC1CCCO1)n2Cc1ccccc1 (centres undefined)	20.6µM*	1.2%	5.2%	i	i
O=C(c1ccc(S(=O)(=O)Nc2ccccc2)cc1)N1CCC1	-4.3%	14.6µM*	-36.0%	i	i
Cc1ccc(S(=O)(=O)NCCN2CCOCC2)s1	-4.7%	0.1%	7.9%	i	i
c1ccc2c(c1)Nc1cc3ccccc3cc1O2	.	11.6%	4.2%	i	i
O=C(NNC(=O)c1cc2ccccc2cc1O)NC1CCCCC1	13.6%	1.2%	-18.9%	i	i
CC(=O)c1cccc(NC(=O)c2cccn2-c2nnc(N3CCCCC3)s2)c1	.	.	.	i	i
Cn1c(=O)[nH]c(=O)c2c1nc(SCCO)n2CCCc1ccccc1	15.1%	-16.5%	?	?	i
